Assay outcomes from PubChem BioAssay.
Tg IFNy HTS: T. gondii growth inhibition under IFN-gamma. Toxoplasma gondii growth in IFN-gamma-treated host cells; hits give low values. activity change, negative = inhibition, % (no concentration beside the values). actives 3.8% (n = 69,000). AID 1259416; in the data active = activity change below about -70%, passing the limit was not always enough;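 also: host cells are HeLa cells infected with Toxoplasma gondii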
Starred values were filed as active, the others as inactive; ! = not confirmed by another sample. This excerpt belongs to a sample that is enriched for hits.

SMILES	Tg IFNy HTS
COc1ccc(CC2NCCc3cc(OC)c(OC)cc32)cc1OC (stereo not given)	-10.6
COCCN1C[C@@H]2OCCN(Cc3c(C)noc3C)[C@H]2C1	0.2
C[C@]12CC[C@@H](O)C[C@@H]1CC[C@@H]1[C@@H]2CC[C@]2(C)[C@@H](O)CC[C@@H]12	4.2
NC[C@H](CC(=O)O)c1ccc(Cl)cc1	4.5
CC(CCc1ccccc1)NC(=O)c1cc2cccnc2n(Cc2ccccc2)c1=O (stereo not given)	-28.9
O=C1NCCN2CCN(C(=O)Cc3[nH]nc4ccccc34)CC12 (stereo not given)	14.5
C[C@@H]1CN([C@H](C)CO)C(=O)CCCn2cc(nn2)CO[C@@H]1CN(C)C(=O)Oc1ccc2ccccc2c1	88.8
O=C(O)COc1ccc(Cl)cc1Cl	16.1
CCCn1cc(CN2C[C@H](c3ccccc3)[C@@H]3[C@H]2C2CCN3CC2)c(C)n1	-2.9
Cc1ccccc1CN1CCC(N2CCC(n3c(=O)[nH]c4ccccc43)CC2)CC1	5.7
CN1C(=O)C2(CCN(Cc3cc4n(n3)CCCNC4)CC2)c2ccccc21	4.9
O=c1[nH]c2ccccc2n1C1CCN(CCCC(c2ccc(F)cc2)c2ccc(F)cc2)CC1	-94.6*!
Cc1c(C(=O)c2cccc3ccccc23)c2cccc3c2n1[C@H](CN1CCOCC1)CO3	-90.1*
Cc1ccc(F)cc1NC(=O)c1c(O)c2cccnc2n(Cc2ccccc2)c1=O	67.8
Cc1[nH]c2ccc(O)cc2c1CCN	8.4
CC(NC(=O)c1cc2cccnc2n(Cc2ccccc2F)c1=O)c1ccccc1 (stereo not given)	18.1
CC(C)c1ccc(NC(=O)c2cc3cccnc3n(Cc3ccccc3F)c2=O)cc1	-24.5
O=C(Nc1cccc(Br)c1)c1cc2cccnc2n(Cc2ccccc2)c1=O	-40.0
c1ccc(CCCN2CCC3(CCNCC3)C2)cc1	-15.1
Oc1ccc2c3c1O[C@H]1c4[nH]c5c(c4C[C@@]4(O)[C@@H](C2)N(CC2CC2)CC[C@]314)C[C@@]1(O)[C@H]2Cc3ccc(O)c4c3[C@@]1(CCN2CC1CC1)[C@H]5O4	12.1
Nc1cc(-c2cccc3c2CCNC3)ncn1	17.2
O=C1CN=C(c2ccccc2Cl)c2cc([N+](=O)[O-])ccc2N1	-38.6
CC(CC(C(N)=O)(c1ccccc1)c1ccccc1)N(C)C (stereo not given)	10.3
O=C(C1CC1)N1C[C@H]2CN(Cc3ccccn3)C[C@@H]2C1	76.1
COCCN1CCN(C2CCOC2)Cc2ccc(C)nc21 (stereo not given)	430.9
SMILES	Tg IFNy HTS
CO[C@H]1[C@H](O)[C@@H](O[C@H]2CC[C@]3(C=O)C4CC[C@]5(C)[C@@H](C6=CC(=O)OC6)CC[C@]5(O)C4CC[C@@H]3C2)O[C@@H](C)[C@@H]1O (stereo not given in full)	-83.1*
Cn1cc(N2C[C@@H]3CNC[C@@H]3C2=O)cn1	-17.9
COc1cc2c(cc1O)CCNC2C (stereo not given)	4.3
COc1ccc(C(=O)c2c(C)n(CCN3CCOCC3)c3cc(I)ccc23)cc1	7.4
O=C(Nc1ccc(F)c(Cl)c1)c1cc2cccnc2n(Cc2ccccc2)c1=O	102.6
O=[N+]([O-])c1ccc(O)c([N+](=O)[O-])c1	-79.4*!
CN1C(=O)C(c2cccnc2)CC12CCNCC2 (stereo not given)	42.6
C=CCN1CC[C@H]2[C@@H]1CCN2Cc1nccs1	7.8
Cc1nc(CC(=O)N2CCCN(Cc3ccc(F)cc3)C(C(C)C)C2)cs1 (stereo not given)	10.7
C=CCN1C[C@H]2COC[C@H](CC(=O)NCCc3ccncc3)[C@H]2C1	-2.1
Cn1cc(C(=O)NC2CC3(CCN(Cc4ccccn4)C3)C2)cn1 (stereo not given)	-0.6
COc1cccc(CN2CCC3(CC(NS(=O)(=O)C4CC4)C3)C2)n1 (stereo not given)	-2.3
O=C(O)CN1C2CCC(C2)[C@@H]1C(=O)c1cccnc1 (stereo not given in full)	2.4
CCCn1c(C)c(C(=O)c2cccc3ccccc23)c2ccccc21	32.5
Clc1ccc(COC(Cn2ccnc2)c2ccc(Cl)cc2Cl)c(Cl)c1 (stereo not given)	-85.2*!
CN(C)C(=O)Oc1cc(=O)n(C)c2ccccc12	-21.1
C=CCN1C[C@H](C)N([C@H](c2ccc(C(=O)N(CC)CC)cc2)c2cccc(OC)c2)C[C@H]1C	23.7
COC(=O)c1ccc(NC(=O)c2cc3cccnc3n(Cc3ccc(F)cc3)c2=O)cc1	10.7
CC(=O)O[C@@]12CO[C@@H]1C[C@H](O)[C@@]1(C)C(=O)[C@H](O)C3=C(C)[C@@H](O)C[C@@](O)([C@@H](OC(=O)c4ccccc4)[C@H]21)C3(C)C	-75.7*!
O=C(O)C(Cl)Cl	29.9
Cc1cccc(CN2CC[C@H]3[C@@H]2CCN3C(=O)NC2CCCC2)n1	-44.3
O=c1[nH]c2ccc(Cl)cc2c(N[C@@H]2CN3CCC2CC3)c1-c1nc2ccccc2[nH]1	-75.7*
CC(O)(CS(=O)(=O)c1ccc(F)cc1)C(=O)Nc1ccc(C#N)c(C(F)(F)F)c1 (stereo not given)	9.4
c1cc(C2CCCNC2)[nH]n1 (stereo not given)	0.2
Cc1ccccc1-n1nc(C)c(CC(=O)N2CCCCC2CN2CCCCC2)c1C (stereo not given)	-6.3
SMILES	Tg IFNy HTS
c1ccc2sc(C3(N4CCCCC4)CCCCC3)cc2c1	-55.5
FC(F)(F)c1cc(N2C[C@@H]3CCN[C@@H]3C2)ncn1	70.1
O=C(NCC1CCCO1)c1cc2cccnc2n(Cc2ccccc2F)c1=O (stereo not given)	-11.0
CN(C)C(=O)Oc1ccc(Br)cc1C(=O)Nc1ccc(F)c(Cl)c1	-100.7*
CN(Cc1ccno1)C1CCC2(CCNCC2)CC1	0.8
C/C=C/c1ccc(C2[C@@H]3CN(C(=O)C4CCOCC4)C[C@H]2N3)cc1 (stereo not given in full)	16.8
CCN(CC)C(C)C(=O)c1ccccc1 (stereo not given)	20.7
O=C1CC[C@@]2(O)[C@H]3Cc4ccc(O)c5c4[C@@]2(CCN3CC2CC2)[C@H]1O5	-8.3
CC1CCN(CC(C)(C)CN2C3CCC2CC(O)(c2ccc(F)cc2)C3)CC1 (stereo not given)	7.7
O=[N+]([O-])c1cc([As](=O)(O)O)ccc1O	17.2
CNC(=O)CN1CCOCC12CCN(c1cc(OC)ncn1)CC2	1.0
Cl/C=C\C[N+]12CN3CN(CN(C3)C1)C2	11.5
CN1CCOCC2(C1)CN(c1nccc(C(F)(F)F)n1)CCO2 (stereo not given)	1.2
CN1CCN(CCO)C(=O)C12CCN(Cc1ccncc1)CC2	-1.5
CC(C(=O)OC1CC2CCC(C1)N2C)c1ccc(Br)cc1 (stereo not given)	8.1
CCN(CC)CCOC1CCC2(C)C(=CCC3C4CCC(=O)C4(C)CCC32)C1 (stereo not given)	-51.3
O=C(Nc1ccc2c(c1)OCO2)c1c(O)c2cccnc2n(Cc2ccccc2)c1=O	112.9
CCCCCCC(=O)O[C@H]1CC[C@H]2[C@@H]3CCC4=CC(=O)CC[C@]4(C)[C@H]3CC[C@]12C	-74.6*
CCc1ccc(NC(=O)c2c(O)c3cccnc3n(Cc3ccccc3)c2=O)cc1	29.7
O=C1/C(=C/c2ccccc2)C[C@@]2(O)C3Cc4ccc(O)c5c4[C@@]2(CCN3CC2CC2)[C@H]1O5	-76.1*!
CN(C)C(=O)Oc1c(-c2ccccc2)cn(Cc2ccccc2)c(=O)c1-c1ccccc1	-83.6*
C[C@]12CC[C@H](O)C[C@H]1CC[C@@H]1[C@@H]2CC[C@]2(C)[C@@](O)(c3ccoc3)CC[C@]12O	-2.5
COC(=O)C(c1ccccc1)C1CCCCN1 (stereo not given)	9.4
